# Test results published in ChEMBL document CHEMBL3433997, “St. Jude Leishmania screening dataset” (2016).
# Key:
# Assay type in all cases: functional
# [1] = molecular target: Solute carrier family 2, facilitated glucose transporter member 1 (Homo sapiens) (UniProt P11166); experiment: ST_JUDE_LEISH: Cytotoxicity at 2uM final concentration against transgenic Leishmania Mexicana promastigotes LmGLUT1 that are glucose transport deficient and complemented with the human glucose transporter GLUT1. Activity is measured by DNA content using SYBR green in vitro
# Chain of Solute carrier family 2, facilitated glucose transporter member 1 (Homo sapiens) (P11166 whole entry): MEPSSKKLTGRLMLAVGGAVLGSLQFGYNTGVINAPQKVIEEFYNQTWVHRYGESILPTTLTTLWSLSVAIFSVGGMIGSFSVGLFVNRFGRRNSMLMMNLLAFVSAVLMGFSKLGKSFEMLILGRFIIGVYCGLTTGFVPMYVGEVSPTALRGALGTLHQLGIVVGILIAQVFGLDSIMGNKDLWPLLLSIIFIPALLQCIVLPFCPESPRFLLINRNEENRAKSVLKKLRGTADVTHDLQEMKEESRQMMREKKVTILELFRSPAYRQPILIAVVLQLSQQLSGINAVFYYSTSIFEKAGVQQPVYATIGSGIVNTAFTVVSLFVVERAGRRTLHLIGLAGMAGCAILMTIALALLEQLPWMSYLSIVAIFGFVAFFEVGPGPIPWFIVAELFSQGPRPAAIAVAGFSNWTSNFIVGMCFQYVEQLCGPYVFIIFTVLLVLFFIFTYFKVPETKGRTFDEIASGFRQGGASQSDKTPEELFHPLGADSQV
# [2] = molecular target: Hexose transporter 1 (Plasmodium falciparum) (UniProt O97467); experiment: ST_JUDE_LEISH: Cytotoxicity at 2uM final concentration against transgenic Leishmania Mexicana promastigotes LmPfHT that are glucose transport deficient and complemented with the Plasmodium falciparum hexose transporter. Activity is measured by DNA content using SYBR green in vitro
# [3] = molecular target: Glucose transporter (Leishmania mexicana) (UniProt O61059); experiment: ST_JUDE_LEISH: Cytotoxicity at 2uM final concentration against transgenic Leishmania Mexicana promastigotes LmGT2 that are glucose transport deficient and complemented with the L. Mexicana glucose transporter 2. Activity is measured by DNA content using SYBR green in vitro
SMILES,inhibition [1] [%],inhibition [2] [%],inhibition [3] [%]
CO/C(=C\C=C\c1cc2cc(Cl)c(Cl)cc2[nH]1)C(=O)NCC(C)(C)CN(C)C,-1.89,2.21,1.65
Cc1ccc(Nc2nc(N/N=C/c3cc4c(cc3Br)OCO4)nc(Nc3ccc([N+](=O)[O-])cc3)n2)cc1C,1.58,2.19,4.71
Cc1cc(NCCc2ccccc2)nc(NC(=N)Nc2ccccc2Cl)n1,9.69,7.74,7.34
CNc1nc(Nc2ccccc2C)nc2ccccc12,33.8,34.3,18.3
CCOC(=O)c1ccc(NC(=O)Nc2ccc(-c3cccc(-c4nc5cc(F)ccc5[nH]4)c3)cc2)cc1,2.36,2.86,1.54
Cc1ccc2sc(N3CCN(C(=O)c4ccc([N+](=O)[O-])o4)CC3)nc2c1C,44.5,44.3,13.7
Cn1nc(-c2ccc(NC(=O)Nc3cc(C(F)(F)F)ccc3F)c(F)c2)c2cnc(NCCCn3ccnc3)nc21,-0.19,-1.5,0.5
Clc1cccc(C=NNc2nc(=Nc3ccccc3)[nH]c(=Nc3ccccc3)[nH]2)c1,8.44,5.13,3.05
Cc1cc(Nc2ccncc2)n2nc(C)c(-c3ccc(Cl)cc3)c2n1,11.6,9.35,8.71
Cc1ccc(/C=C/C(=O)N2CCC(CCN3CCC(c4c[nH]c5ccccc45)CC3)CC2)cc1C,1.87,1.19,6.17
CCC(=O)N(c1ccccc1)C1CCN(CCCC(NC(=O)c2cc(C(F)(F)F)cc(C(F)(F)F)c2)c2ccc(Cl)c(Cl)c2)CC1 (stereo unspecified),8.75,5.36,6.09
CCc1cn2c3c(cc(C(=O)N[C@@H](Cc4cccc(Cl)c4)[C@H](O)CNC4CC4)cc13)N(C)S(=O)(=O)CC2,-0.47,-1.46,-2.88
CCn1cnc2c(N3CCCS3(=O)=O)cc(C(=O)N[C@@H](Cc3ccccc3)[C@H](O)CNC(C)(C)c3cccc(C(F)(F)F)c3)cc21,3.01,2.45,2.04
CC(C)NCc1ccc(-c2ccc(-c3nc4cc(C(F)(F)F)ccc4[nH]3)s2)cc1,19.5,17.8,15.3
CCC1(C)N=C(N)N=C(N)N1c1ccccc1 (stereo unspecified),-3.49,0,-3.1
O=C(/C=C/c1ccc(Cl)c(Cl)c1)NCCCCCCN1CCN(C(=O)Nc2cccc(Cl)c2)CC1,0.57,1.97,3.02

SMILES,inhibition [1] [%],inhibition [2] [%],inhibition [3] [%]
CCOc1ccc(Br)cc1/C=C/C(=O)Nc1ccc2c(c1)CCCN(C)C2,11.6,10.4,11.8
Cc1cc2[nH]c(-c3ccc(C(=O)NCCCN4CCN(c5cccc(Cl)c5)CC4)cc3)nc2cc1Cl,1.69,3.45,-1.01
CC(=O)Nc1ccc(C(=O)Nc2cccc(-c3ccc(-c4nc5cc(F)ccc5[nH]4)cc3)c2)cn1,-1.01,2.17,0.38
Cc1cc(N[C@@H](CC(C)C)C(=O)Nc2ccccc2)nc(NCCc2ccc(F)cc2)n1,4.85,1.97,1.72
Cc1ccc(C(NC(=O)Cc2ccccc2)c2ccc3cccnc3c2O)cc1 (stereo unspecified),8.52,22.8,0.77
Cc1cc(N[C@@H](Cc2ccccc2)C(=O)NCc2cccc(F)c2)nc(NCCc2cccs2)n1,2.6,2.99,2.23
Cc1c(-c2ccccc2)ccc2[nH]cc(CC#N)c12,1.56,3.54,0.3
Cc1cc(N2CCCC2=O)ccc1-c1ccc(C(=O)N2CCC(Oc3cccc(Cl)c3)CC2)cc1,0.43,1.95,3.87
COc1cc(F)c2ncc(F)c([C@@H](O)CN3CCC(NCc4cc5c(cn4)OCCO5)CC3)c2c1,1.43,2.18,2.06
O=C(Nc1ccc(F)cc1)c1ccc(C(=O)NC2CCN(CC3CCCCC3)CC2)cc1,19.2,16.6,11.7
CN(C)CCOc1ccc2c(c1)OC(C)(C)C=C2c1cccc2ccccc12,4.01,3.57,3.75
COc1ccc2ncc(F)c(CCN3CC[C@@H](CNCc4cc(C)c5c(c4)OCCO5)C3)c2n1,7.09,8.46,5.39
O=C(CSc1nn(-c2ccccc2)c(=S)s1)c1c[nH]c2ccccc12,2.16,2.64,2.3
CCOc1ccc2nc(C)cc(N/N=C/c3cccc([N+](=O)[O-])c3)c2c1,0.39,0.05,-1.04
Cc1nc(C)c(-c2ccc(Oc3cc(Cl)cc(Cl)c3)cc2)c(O)c1Cl,2.68,3.03,0.49
N=C(N)NC(=O)Nc1ccc(Cl)c(Cl)c1,3.47,-2.48,-1.06
